Each structure is given as a SMILES string. About 83,000 compounds went through this panel and 20% of them were active in at least one assay; those are over-represented in the sample as a whole.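 Percent growth is the endpoint: 0 to 100 indicates growth inhibition (40 means 60% inhibition), 0 means no net growth, and negative values indicate cell death.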 A number with no mark means an inactive call. Activity calls are given as the source filed them. How the source made its calls: active means growth percent below 10; inactive means the rest.

The test system of this assay is OVCAR-5 ovarian. Briefly: NCI-60 one-dose screen, 48 h (100 = growth as untreated, 0 = no growth, -100 = all killed). The conditions noted are these: 10 µM unless noted.
Consider `CCCC(=O)N1CCCCC1CC` (stereo not drawn), for which the growth is 87.5%.
Take `CC(=O)O[C@@H]1CCN2C(=O)N(C)c3ccccc3[C@@H]2C1`: the growth is 96.5%.
In the case of `O=C(/C=C\c1ccc2c(c1)OCO2)/C=C/c1ccc2c(c1)OCO2`, the growth is 108%.
Turning to `O=C1NC(c2ccc(Cl)c(Cl)c2)=C/C1=C\c1ccccc1`, the growth is 73.2%.
Under `O=C1C=Cc2ncccc2C1=O` stands 106%.
Under `COc1ccc(C2C(C#N)=C(N)Oc3c2sc2c(F)cccc32)cc1` (stereo not drawn) stands 69.3%.
For the molecule `COC(=O)[C@]12CC[C@@H](C)[C@H](C)[C@@H]1C1=CC[C@@H]3[C@@]4(C)C(c5ncon5)=C[C@@](C)(CO)C4=CC[C@@]3(C)[C@]1(C)CC2`, the growth is -56.2% (active).
With `Cc1cc2nc3c4cc(Cl)ccc4n(CCN(C)C)c3nc2cc1C`, the growth was 21.8%.
Take `COc1cc2c(cc1-c1c(C)noc1C)ncc1nc(C3CC3)n([C@H](C)COC(F)F)c12`: the growth was 84.2%.
With `CCCCC[C@H]1CC=C2C(=O)C(Cl)=C[C@@H]2CC=CCCCC(=O)O[C@@H](CCCCC)CC=C2C(=O)C(Cl)=C[C@@H]2CC=CCCCC(=O)O[C@@H](CCCCC)CC=C2C(=O)C(Cl)=C[C@@H]2CC=CCCCC(=O)O1` the figure was 144% [8 µM].
With `NC(=O)[C@@H]1CC2CCC1C2` (stereo partly drawn), the growth is 95%.
For `C=C(C)[C@@H]1CC[C@]2(C=O)CC[C@]3(C)[C@H](CC[C@@H]4[C@@]5(C)C/C(=C/c6cccnc6)C(=O)C(C)(C)[C@@H]5CC[C@]43C)[C@@H]12`, the growth was 128%.
`Cc1cc(N(CCNc2ccnc3cc(Cl)ccc23)Cc2ccco2)nc(Cl)n1`: the growth is -37.5% (active).

These data come from PubChem BioAssay (NCI).
